Data: PubChem BioAssay AID463173 (ICCB-Longwood Screening Facility, Harvard Medical School, 2010)
Hit rate of the full screen: of about 52,000 compounds, about 1,700 (3.3%) were called active. Only a selection was taken, and actives are over-represented in it overall. A number with no mark means an inactive call. Rule as the data show it: active = survival mostly below about 52% (no sharp cut-off); inactive = mostly above about 56%.

Test system: Wild type
Test: S. aureus survival, RN4220 and DeltatarO strains – OD600, teichoic acid synthesis inhibitors, primary screen (AID 463173)
Conditions: S. aureus RN4220 wild type/DeltatarO growth, OD600, 18 h, hits give low values, screened at 18.75 µg/mL (by protocol)

SMILES | survival
CC(=O)c1ccc(N2CCN(S(=O)(=O)c3ccc(-c4cc(C(F)(F)F)on4)s3)CC2)cc1 | 72%
COc1ccccc1N1CCN(c2ncnc3c2cnn3-c2cc(Cl)ccc2C)CC1 | 136%
Cc1cc(C)cc(NC(=O)CCCn2c3ccccc3c(=O)c3ccccc32)c1 | 69%
Cc1ccc(N(C(=O)c2cccc(C)c2)S(=O)(=O)c2ccc(Cl)cc2)cc1 | 65%
CC(CNC(=O)c1cc2cc(S(=O)(=O)N3CCCCC3)ccc2n1C)c1ccccc1 (stereo not drawn) | 55%
COc1cc(Cl)c(C)cc1NC(c1ccccc1)c1nnc(-c2ccccc2Cl)o1 (stereo not drawn) | 75%
COc1cc(NS(=O)(=O)c2cc3c(cc2C)n(C)c(=O)c(=O)n3C)cc(OC)c1 | 54%
CCSc1nsc(NC(=O)Nc2cccc(F)c2)n1 | 0% (active)
O=C(NCCc1ccccc1Cl)c1cc2ccccn2n1 | 140%
Cc1c(Cl)cccc1NC(=O)c1ccc2c(c1)nnn2C1CCCC1 | 120%
CCCn1c(=O)sc2cc(NC(=O)c3ccccc3Cl)ccc21 | 71%
CCc1ccc2nc(N(CCN(CC)CC)C(=O)c3ccco3)sc2c1 | 53%
CC(=O)Nc1cc(-n2cnnn2)ccc1C | 98%
Cc1ccc(NC(=O)CN2C(=O)c3ccccc3Sc3ccc(C(=O)N4CCOCC4)cc32)c(Cl)c1 | -6% (active)
COCCn1c(C)cc(O)c(C(c2ccccc2)N2CCN(CCO)CC2)c1=O (stereo not drawn) | 0% (active)
COc1ccc(NC(=O)CC2C(=O)N(c3ccccc3)C(=O)N2C2CCCCC2)cc1 (stereo not drawn) | 70%
N#Cc1ccccc1CN1C(=O)c2ccccc2Sc2ccc(C(=O)OCc3ccco3)cc21 | 85%
Cc1ccc2c(=O)c(C(=O)c3cccc(Cl)c3)cn(CC(=O)NC3CCCCC3)c2n1 | 126%
Cc1ccccc1-c1nnc(NC(=O)CC(C)C)s1 | 116%
COC(=O)c1scc(-c2ccccc2)c1S(=O)(=O)Nc1cccc(C)c1C | 100%
CCOc1ccccc1NC(=O)c1ccc(F)c(S(=O)(=O)N2CCN(c3ccc(F)cc3)CC2)c1 | 60%
COc1cc(NC(=O)CN(C)S(=O)(=O)c2ccc3c(c2)CCCC(=O)N3)cc(OC)c1OC | 81%
Cc1cc(C)n(C(=O)CNc2ccccc2Cl)n1 | 103%
